HT1080 IDH1KD tx: HT-1080 IDH1 knockdown cell toxicity (counter line). HT-1080 IDH1 knockdown viability, ATP luminescence, 48 h. Potency, µM (top dose mostly 46.1 µM), for the others: top-dose activity, negative = toxicity, actives largely listed as cytotoxic. 360,000 tested, 2% active. AID 686971;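 also: potency is read from the fitted curve at half-maximal effect; 0% = DMSO wells and -100% = cell-free medium wells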
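HT-1080-IDH1KD cells (IDH1 knocked down), 750/well in RPMI with 5% FBS, treated with compound 48 h at 37 degrees C. Viability by CellTiter-Glo luminescence, normalised to DMSO and no-cell wells; concentration-response curves classed.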
IL1B secr inh: blocks inflammasome-driven IL-1 beta release. THP-1 LPS/ATP IL-1B secretion, AlphaLISA, 16 h; hits give low values. activity change, % at 57.5 µM. 360,000 tested, 4.7% active; in the data active = activity change below about -50%; inconclusive = mostly about -30% to -49%
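Secreted IL-1B measured by AlphaLISA bead assay after 16 h compound exposure of THP-1 cells; compounds (final up to 57.5 uM) added 1 h before LPS (250 ng/mL) and ATP (1.25 mM) stimulation; lower signal means less secretion.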
DT40 TDP1 no CPT: qHTS for Inhibitors of human tyrosyl-DNA phosphodiesterase 1 (TDP1): qHTS in cells in absence of CPT | DT40 Tdp1-/- hTDP1 cells, no CPT, ATP luminescence, 48 h | Potency, µM (titrated, usually from 46.2 µM), inactives show at the top dose activity change, negative = growth inhibition, actives largely listed as inhibitors | 420,000 tested, 15% active; also: potency is read from the fitted curve at half-maximal effect; nearly all actives have a fitted effect of over 55% in size
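Compound effects on proliferation are scored in DT40 Tdp1-/-;hTDP1 cells in the absence of CPT. ATP levels (CellTiter-Glo luminescence) are recorded after a ≥48 hr, 37 °C incubation.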
TDP1 cell CPT: DT40-hTDP1 cell growth loss with CPT | chicken DT40 Tdp1-/-;hTDP1 cells + 20 nM CPT, ATP luminescence, 48 h | 420,000 tested, 12% active | Potency, µM (series often up to 46.2 µM), inactives show top-dose activity change, negative = growth inhibition, usual class: inhibitors; also: potency is read from the fitted curve at half-maximal effect; nearly all actives have a fitted effect of over 55% in size
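Cell growth measured by CellTiter-Glo luminescence after a minimum 48 h, 37 C compound exposure with 20 nM CPT in Tdp1-knockout DT40 cells stably expressing hTDP1, seeded 400/well; qHTS titration format.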
HT1080-NT tox: kills 2HG-producing HT-1080-NT fibrosarcoma cells; HT-1080-NT fibrosarcoma viability, CellTiter-Glo ATP luminescence, 48 h; Potency, µM (titrated, usually from 46.1 µM), for inactives: at the highest dose activity, negative = less viability, actives largely listed as cytotoxic; 360,000 tested, 1.6% active; AID 686970;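 also: NT is the 2HG producing partner of a matched IDH1 knockdown line; potency is read from the fitted curve at half-maximal effect; 0% = DMSO-treated cells and -100% = media-only wells without cells; nearly all actives have a fitted effect of over 55% in size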
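HT-1080-NT fibrosarcoma cells (2HG-overproducing), 750 cells/well in RPMI with 5% FBS, dosed after 2 h and incubated 48 h at 37C. CellTiter-Glo luminescence normalized to DMSO and no-cell wells; concentration-response curves fitted and classed.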
Starred values were filed as active, the others as inactive; u = inconclusive; x = not tested or not shown; [ ] = another dose, or the depositor's remark. This is a sample that favours compounds with a hit; in the whole collection about 19% have one here. Unless noted, calls follow the shape of the dose curve; as a rule, active = well fitted curve in the direction sought with a large enough effect; inconclusive = small, poorly fitted or top-dose-only effect, or another doubt; inactive = no such curve, though single readings can be large; an effect the other way counts as inactive or inconclusive. Unless noted, % is scaled to controls: 0 for no effect and ±100 for the full control effect.

SMILES	HT1080 IDH1KD tx	IL1B secr inh	DT40 TDP1 no CPT	TDP1 cell CPT	HT1080-NT tox
O=C(CSc1nc(-c2ccccc2)cn1-c1ccccc1F)Nc1ccc(F)cc1	x	x	u	18µM*	x
Clc1ccccc1C(c1ccccc1)(c1ccccc1)n1ccnc1	u	-24	10µM*	8.1µM*	u
CCc1ccc(-c2cc(C)no2)cc1S(=O)(=O)NCCCN1CCN(c2ccccc2)CC1	u	-19	u	u	18µM*
CCOc1cc(/C=C/C(=O)O)ccc1OCCO	0%	2	18µM*	13µM*	0%
COc1ccc2c(CNCc3cccs3)c(C(=O)O)n(Cc3ccccc3F)c2c1	x	x	-28%	u	x
Cc1nc(SCc2nc3ccccc3[nH]2)c2oc3ccccc3c2n1	u	-28	u	21µM*	-30%
Cc1ccc(-c2nc3ccc(C)cn3c2Cc2ccccc2C(F)(F)F)cc1	u	-28	u	29µM*	u
O=C(CN1C(=O)C(=O)c2ccccc21)c1ccc(Cl)cc1	3%	6	3.3µM*	5.8µM*	1%
C/C(=N\NC(=O)COc1ccc(C(C)(C)C)cc1)c1ccc2c(c1)OCCO2	19%	12	26µM*	16µM*	5%
Nc1ccc(Cl)c[n+]1Cc1cccc2cccnc12	-4%	9	u	-23%	-22%
Clc1ccccc1CN(Cc1ccccc1)c1ncnc2nc[nH]c12	u	-84*	0%	-9%	-29%
Cc1cc(Br)cc2c(C(=O)Nc3c(C)n(C)n(-c4ccccc4)c3=O)cc(-c3cccs3)nc12	-27%	38	16µM*	23µM*	u
CN(C)CCNc1ncnc2c1ncn2[C@H]1CN(Cc2ccc(F)cc2)C[C@@H](CO)O1	17%	-29	-18%	-24%	0%
Cc1cccc(-n2cc(C(=O)O)c(=O)cc2C)c1	17%	15	-18%	-2%	9%
O=C(COc1nsnc1N1CCOCC1)Nc1ccc([N+](=O)[O-])cc1	11%	-13	23µM*	29µM*	27%
COc1ccc2c(c1OC)C(=O)N(c1ccc(OCc3ccccc3)cc1)C2=O	19%	4	-2%	3%	15%
Cc1[nH]c2c(C)cccc2c1CCNC(=O)c1ccc2c(c1[N+](=O)[O-])C(=O)c1ccccc1C2=O	21µM*	-109*	8.2µM*	16µM*	16µM*
COc1ccc(CNC(=O)c2cnn(-c3ccccc3)c2-n2cccc2)cc1OC	x	x	18µM*	u	x
Cc1cc2nc(-c3ccc(SCC(=O)Nc4ccc5c(c4)OCCO5)nc3)[nH]c2cc1C	u	-5	23µM*	23µM*	u
Cc1c(-c2nc(-c3cccnc3)no2)cccc1[N+](=O)[O-]	-25%	19	18µM*	18µM*	-25%
Cc1cc(C)nc(Nc2cccc(C(F)(F)F)c2)n1	9%	14	-43%	-25%	20%
CCOc1ccc(CCN2C(=S)N([C@@H](Cc3ccc(O)cc3)CN3CCC[C@@H]3CN3C(=S)NC[C@@H]3Cc3ccccc3)C[C@@H]2CC(C)C)cc1	-5%	-17	9.2µM*	10µM*	-13%
O=C(NCCc1c[nH]c2ccccc12)c1cc([N+](=O)[O-])cc([N+](=O)[O-])c1	-3%	16	-9%	u	-2%
COc1ccc(OCCSc2nc(N)cc(=O)[nH]2)cc1	-11%	25	-22%	-20%	-1%
CNc1nc(Sc2ccc(C)cc2)cc(C(F)(F)F)n1	u	17	-10%	-12%	-9%
SMILES	HT1080 IDH1KD tx	IL1B secr inh	DT40 TDP1 no CPT	TDP1 cell CPT	HT1080-NT tox
Cc1ccc(-c2cc(C(=O)NCC3CCCO3)c3ccccc3n2)cc1C (configuration not stated)	25%	1	5%	11%	9%
CCSc1nnc(C(C)NS(=O)(=O)c2cccc(Cl)c2C)n1C (configuration not stated)	x	x	-1%	-1%[9.04 µM]	x
CCOc1ccc2c(c1)-c1c(ssc1=S)C(C)(C)N2C(=O)c1ccco1	5.2µM*	-12	2.9µM*	5.2µM*	4.6µM*
C[C@H]1CN([C@@H](C)CO)C(=O)CCCn2nncc2CO[C@@H]1CN(C)C(=O)Nc1cccc2ccccc12	-13%	10	1%	9%	4%
COCCn1c(C)cc(C(=O)COc2ccc(N(C)S(=O)(=O)c3ccc(C)cc3)cc2)c1C	-18%	2	u	18µM*	-2%
C[C@H]1CN([C@@H](C)CO)C(=O)c2cc(C#Cc3cccnc3)cnc2O[C@H]1CN(C)Cc1ccc(F)cc1	0%	-8	u	u	1%
CC(=O)Nc1ccc(S(=O)(=O)N2CCN(c3nc(C)cc(C)n3)CC2)cc1	9%	0	0%	-19%	14%
Cn1c(=O)c2[nH]c(SCc3cccnc3)nc2n(C)c1=S	14%	15	-28%	-10%	8%
N#Cc1ccccc1CSc1nnc2ccc3ccccc3n12	x	x	u	-12%	x
O=C1c2ccccc2N(Cc2ccc(Cl)cc2)C2=NCCN12	7%	-4	-4%	-26%	16%
CN1CCN(CCOCCOc2c(Cl)cc(Cl)cc2Cl)CC1	-16%	-8	16µM*	u	u
COc1ccc(C=C2SC(=S)NC2=O)cc1	-24%	-15	18µM*	u	-19%
COc1ccc(NC(=O)CSc2nc3c([nH]c4ccccc43)c(=O)n2-c2ccccc2)c(OC)c1	x	x	-24%	-27%	x
CC(=O)OCC1OC(COC(C)=O)(c2ccc(C)cc2)C(OC(C)=O)C1OC(C)=O (configuration not stated)	28%	5	0%	0%	-1%
COc1ccc(-c2ccc(C(=O)Nc3cc(OC)c(OC)c(OC)c3)c3occc23)c(C)c1	u	-15	23µM*	6.5µM*	-28%
COc1cc(C)ccc1OCCCCOc1ccccc1C(C)=O	0%	8	u	1.8µM*	9%
COc1ccc(CCNC(=O)Cn2nc(C)c3c(C)n(-c4ccc(C)cc4)nc3c2=O)c(OC)c1	x	x	u	16µM*	x
O=S(=O)(NCCc1ccc(Cl)cc1)c1ccc(N2CCCCS2(=O)=O)cc1	x	x	23µM*	18µM*	x

Assay outcomes (PubChem)
